Measurements reported in PubChem BioAssay (NCI).
The panel holds about 83,000 compounds, 20% with a hit somewhere; the sample as a whole holds those more often.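 Assay: single dose, 48 h. Readout: percent growth (0 = no net growth; negative = cell death). Active: <10.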 Activity calls are given as the source filed them.

These compounds were tested on SK-MEL-5 melanoma (assay: NCI-60 one-dose screen, 48 h (100 = growth as untreated, 0 = no growth, -100 = all killed)). Settings: 10 µM unless noted.
Protocol: Growth inhibition of the SK-MEL-5 human tumor cell line is measured as a screen for anti-cancer activity. Cells are grown in 96 well plates and exposed to the test compound for 48 hours. Compounds are tested at a single concentration, which is 10^-5 M for most compounds. The reported endpoint is percent growth (GI% or GIPRCNT), where numbers from 0 - 100% represent growth inhibition, and numbers from -100% - 0 represent cell death. For example, a value of 40 represents 60% growth inhibition. A value of 0 means no net growth occurred over the course of the experiment. A value of -40 indicates 40% of cells at the beginning of the experiment died by the end of the experiment. A value of -100 means all cells are dead at the end of the experiment.
NCI-60 Human Tumor Cell Lines Screen was performed using the standard one-dose NCI protocol, which is described in more detail at https://dtp.cancer.gov/discovery_development/nci-60/default.htm.
Compounds with GIPRCNT values below 10 were considered active. Activity score was based on GIPRCNT using the following formula: […]
Score is 0 for GIPRCNT values of 100 or above, 50 for GIPRCNT values of 0, and 100 for GIPRCNT values of -100.

Compound	growth
CCCCCCCCNc1ncnc2c1ncn2Cc1nnc2c3ccccc3c(Cl)nn12	39.3% (inactive)
COc1ccc(/C(C)=C(\c2ccc(Cl)cc2)c2ccc(OCCCN(C)C)cc2)cc1	37.8% (inactive)
CC1(C)C2=C(C(=O)N1Cc1ccccc1)C(c1ccco1)N(C(=O)C1CCC1)CCN2 (stereo not given)	105% (inactive)
C=C(CNCCO)[C@@H]1CC[C@]2(CO)CC[C@]3(C)[C@H](CC[C@@H]4[C@@]5(C)CCC(NCCO)C(C)(C)[C@@H]5CC[C@]43C)[C@@H]12 (stereo not given in full)	65.2% (inactive)
COc1ccc(/C=C\c2cc(OC)c(OC)c(OC)c2)cc1OCC(=O)Nc1nc2ccccc2s1	-64% (active)
COc1cc2c(c(OC)c1OC)CCC(c1cccc(C(=O)Nc3ccc([N+](=O)[O-])cc3)c1)O2 (stereo not given)	15.4% (inactive)
O=C(CSc1nc(-c2ccccc2)cn1-c1ccc(Cl)cc1)c1ccc([N+](=O)[O-])cc1	80.8% (inactive)
COc1ccc(N2C(=O)/C(=C/C(Cl)=C/c3ccc([N+](=O)[O-])cc3)SC2=S)cc1	29.3% (inactive)
CC(C)(C)n1cc(-c2ccnc(NCCNS(=O)(=O)c3cccc4ccccc34)c2)c(-c2cccc(O)c2)n1	45.1% (inactive)
C=C1/C(=C\C=C2/CCC[C@]3(C)[C@@H]([C@H](C)CCCC(C)(C)O)CC[C@@H]23)C[C@@H](OC(=O)CBr)C[C@@H]1O	84.7% (inactive)
O=C1/C(=C/c2ccc(Br)cc2)COc2ccc(O)cc21	96% (inactive)
C#Cc1ccc(NC(=O)Cc2ccc(/C=C/C(=O)c3nccn3C)cc2)cc1	87.3% (inactive)
CN1CCN(c2ccc(Nc3ncc4[nH]c(=O)n(Cc5ccccc5N)c4n3)cc2)CC1	101% (inactive)
CCOC(=O)c1c2c(n3ccc(NC(=O)CCN4CCCC4)cc13)C(=O)c1ncccc1C2=O	68.6% (inactive)
COc1ccc(S(=O)(=O)Oc2ccc(-c3sc4cc(OS(=O)(=O)c5ccc(OC)cc5)ccc4c3C(=O)c3ccc(OCCN4CCCCC4)cc3)cc2)cc1	101% (inactive)
COC(=O)c1nc(-c2ccccc2)oc1S(=O)(=O)N1CCN(c2ccc(OC)cc2)CC1	90.8% (inactive)
O=C(Nc1ccc(Cl)cc1)C1=NCCCCN1	93.6% (inactive)
CN1/C(=C/C=C/c2n(Cc3ccc4ccccc4c3)c(Cl)c(Cl)[n+]2Cc2ccc3ccccc3c2)Oc2ccccc21	-99.4% (active)
O=C1CCc2c(sc3[nH]c(=S)n(-c4cc(C(F)(F)F)cc(C(F)(F)F)c4)c(=O)c23)C1	-88.9% (active)
Fc1ccc(/C=C/c2cc(/C=C/c3ccc(F)cc3)n(-c3cc(F)cc(F)c3)n2)cc1	100% (inactive)

Compound	growth
COc1cc2cc(Oc3ccc(NC(=O)Nc4ccc(F)c(C(F)(F)F)c4)cc3)c(C)nc2cc1OCCN1CCCCC1	-89.3% (active)
O=C(O)/C=C\C(=O)Nc1ccc2c(c1)Cc1cc(F)ccc1-2	101% (inactive)
C#CCOc1ccc(C2=NN(CCCC)C3N=C(Cl)c4ncn(CCCC)c4N23)cc1OCC#C (stereo not given)	89.7% (inactive)
c1ccc2[nH]c(-c3ccc(-c4nccc5c4[nH]c4ccccc45)cc3)nc2c1	62.6% (inactive)
COC(=O)[C@@H](Cc1c[nH]c2ccccc12)NC[C@@H](O)CN1C(=O)/C(=C\c2cc(OC)c(OC)c(OC)c2)c2ccccc21	59.8% (inactive)
Cc1cc(C(=O)Nc2cc(Nc3ncccc3-c3ncnc4nc[nH]c34)ccc2F)cc(C(C)(C)C#N)c1	27.1% (inactive)
CC1(C)CC[C@]2(CO)CC[C@]3(C)C(=CC[C@@H]4[C@@]5(C)CCNCC(C)(C)[C@@H]5CC[C@]43C)[C@@H]2C1	71.6% (inactive)
Cc1ccc2nc(/C=C/c3ccc(N(C)C)cc3)cc(C)c2c1	33.3% (inactive)
Cc1c2ccncc2c(C)c2c1c1ccccc1n2CCCCCC(=O)O	89.8% (inactive)
CN(C)CCOc1ccc(/C(=C(/CCCCCCCCCC[P+](c2ccccc2)(c2ccccc2)c2ccccc2)c2ccccc2)c2ccccc2)cc1	-97.1% (active)
C/C(=N\NC(=O)c1ccc(C(C)(C)C)cc1)c1ccc(O)cc1O	-41.9% (active)
CC(=O)O[C@H]1CC[C@@]2(C)C(=CC[C@@H]3[C@@H]2CC[C@]2(C)C(Cl)=C(c4nc5ccc(Cl)cn5c4NC(C)(C)C)C[C@@H]32)C1	95.2% (inactive)
CN(C)CCCN(CCC1CCCCC1)CCC1CCCCC1	-82.1% (active)
Cc1ccc(C2=Nc3c(N)nc(N)nc3NC(c3cccc(Nc4ccnc5cc(C(F)(F)F)ccc45)c3)C2)cc1 (stereo not given)	17.6% (inactive)
CCOC(=O)c1cc(C(=O)c2cc(OC)cc(OC)c2)n2ncccc12	26% (inactive)
O=C(Nc1ccccc1CNc1nc(Nc2ccc(OCCN3CCCC3)cc2)ncc1Cl)NC1CCCCC1	64.6% (inactive)
CO[C@H]1CC(c2ccc[nH]2)=N[C@]12O[C@@H](C)C[C@@H]1CCCCCCCc3ccc([nH]3)[C@H]12	-38.4% (active)
CN1CCN(Cc2ccc(NC(=O)c3cc(C#Cc4cnc(N)c5ncccc45)n(C)n3)cc2C(F)(F)F)CC1	93.6% (inactive)
COc1ccc(C2=C/C(=C\c3ccccc3O)C(=O)N2Cc2ccccc2)cc1	66.2% (inactive)
CCN(CC)CCN1C(=O)c2c(c(C)c3c(oc4cc(OC)ccc43)c2C)C1=O	95.8% (inactive)
